Structures are written as SMILES. The whole screen tested about 360,000 compounds, of which about 25,000 (6.9%) were called active. Inconclusive results (about 9%) are left out. Calls come from the whole dose curve; as a rule, active = well fitted inhibition curve with a large enough effect; inconclusive = small, poorly fitted or top-dose-only effect; inactive = flat fitted curve, though single readings scatter. The list comes from a sample in which actives are over-represented; it also holds similar structures and randomly drawn compounds. Entries that show only a call come without a potency.
Potency is the fitted concentration of half-maximal effect.

For the assay, the target named is Luciferin 4-monooxygenase (Photinus pyralis) (UniProt P08659). Description: qHTS profiling assay for firefly luciferase inhibitor/activator using purifed enzyme and Km concentrations of substrates (counterscreen for miR-21 project). Note: nearly all actives have a fitted effect of over 55% in size. As to conditions: purified FLuc, luminescence inhibition; series mostly up to 57.5 µM. In short, it runs like this: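 Purified P. pyralis luciferase, 10 nM final, with Km-level 10 uM D-luciferin and 10 uM ATP in 50 mM Tris acetate pH 7.5, 10 mM Mg acetate, 0.01% Tween-20, 0.05% BSA; 6-point qHTS titration about 60 µM downward; luminescence read.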
Luciferin 4-monooxygenase (Photinus pyralis), sequence (P08659 whole entry, looked up): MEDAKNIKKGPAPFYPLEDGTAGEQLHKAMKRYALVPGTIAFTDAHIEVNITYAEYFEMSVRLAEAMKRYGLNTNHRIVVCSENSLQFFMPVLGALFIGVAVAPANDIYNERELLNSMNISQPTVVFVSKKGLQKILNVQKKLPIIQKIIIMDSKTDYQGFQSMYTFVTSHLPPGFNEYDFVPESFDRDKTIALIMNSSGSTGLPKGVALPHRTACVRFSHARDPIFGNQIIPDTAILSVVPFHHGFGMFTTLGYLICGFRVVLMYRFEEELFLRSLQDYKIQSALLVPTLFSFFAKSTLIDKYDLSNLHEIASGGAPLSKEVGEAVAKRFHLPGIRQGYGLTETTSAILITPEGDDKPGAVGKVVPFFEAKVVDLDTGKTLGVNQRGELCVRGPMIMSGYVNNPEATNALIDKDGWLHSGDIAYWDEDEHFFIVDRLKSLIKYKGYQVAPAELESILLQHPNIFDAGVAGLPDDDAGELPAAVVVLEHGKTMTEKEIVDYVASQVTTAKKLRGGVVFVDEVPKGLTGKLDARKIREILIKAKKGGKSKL
For orientation: qHTS replaces the single test concentration by a dilution series.
Take `COC(=O)CSc1nnc(NC(=O)CCc2ccccc2)s1`: the Potency result was “inactive”. In the case of `Cc1cccc(NC(=O)CSc2ncc(-c3ccccc3)[nH]2)c1C`, the Potency was 13.5 µM (active). The entry for `O=C(CSc1nnc(N2CCOCC2)n1-c1cccc(F)c1)N1CCN(c2ccccn2)CC1` is “inactive”; for `CCOc1ccc(NC(=O)CSc2c3c(nc4ccccc24)CCCC3)cc1` it is “inactive”. For `COc1ccc2oc(=O)c(C(=O)NCc3ccccn3)cc2c1` the value was “inactive”; for `Cc1ccsc1C(=O)NCCc1ccco1`, 21.3 µM (active). For `COc1cc(CNCCSc2nnnn2C)ccc1OCc1c(F)cccc1Cl` the value was “inactive”; for `CC1C/C(=N/NC(=O)c2cccs2)CC(C)(C)C1` (configuration not stated), “inactive”.

As for `Cc1c(CCC(=O)O)c(=O)oc2c(C)c(OCc3ccccc3Cl)ccc12`, the Potency entry was “inactive”. With `O=S(=O)(NCCS(=O)(=O)N1CCN(c2ccccc2)CC1)c1ccc(Cl)cc1`, the Potency result was “inactive”.

Turning to `COc1ccc(S(=O)(=O)N2CCN(C(=O)NC3CCCCC3)CC2)cc1`, the Potency result was “inactive”. With `O=C(CC(=O)N/N=C\c1ccc(F)cc1)NCCc1ccccc1`, the Potency result was “inactive”. Take `CC1CCC2(CC1)N=C(c1ccccc1)C(=O)N2CC(=O)Nc1ccc(F)c(Cl)c1` (configuration not stated): the Potency result is “inactive”.

In the case of `COc1cccc(NC(=O)c2ccccc2SC)c1`, the Potency entry is “inactive”. Consider `Cc1c(NC(=O)c2cc(-c3ccc(Cl)s3)nc3ccccc23)c(=O)n(-c2ccccc2)n1C`, for which the Potency result is “inactive”. For `O=C(Nc1ccccc1N1CCN(C(=O)c2ccccc2)CC1)c1ccc2c(c1)OCO2` the value was “inactive”; for `CC(C)COC(=O)c1ccc(NC(=O)C2C3C=CC(C3)C2C(=O)O)cc1` (configuration not stated), 19 µM (active).

For `CCCCCn1c(=O)[nH]c2cc(C(=O)NCCN(C)CCCC)ccc2c1=O`, the Potency entry is “inactive”. Take `COc1ccc(-c2nnc(SCC(=O)c3cccs3)o2)c(OC)c1`: the Potency was 2.39 µM (active). `Cc1ccc(C)c(NC(=O)C2CCCN(S(=O)(=O)c3cn(C)cn3)C2)c1` (configuration not stated): the Potency entry was “inactive”. As for `O=C(COC(=O)c1n[nH]c2ccccc12)NCc1ccccc1`, the Potency result was “inactive”. The entry for `O=C(Nc1ccc2c(c1)OCO2)c1cc(-c2cccc(Cl)c2)on1` is “inactive”; for `Cc1[nH]n(C)c(=O)c1N=Nc1ccc(S(C)(=O)=O)cc1` it is “inactive”; for `COCCCNC(=O)c1ccc(NC(=O)c2nsc3ccccc23)cc1` it is 16.9 µM (active). In the case of `Cc1ccc(-n2nc3ccc(NC(=O)/C=C/c4ccco4)cc3n2)cc1C`, the Potency was 9.53 µM (active). For the compound `CC1CCc2c(sc3nc4n(c(=O)c23)CCS4)C1` (configuration not stated), the Potency was 21.3 µM (active).

For `CCc1ccc(NC(=O)CSc2nc3c([nH]c4ccccc43)c(=O)n2-c2cccc(OC)c2)cc1`, the Potency entry is “inactive”. Turning to `COc1ccc(-c2nn3c(-c4ccc(OC)cc4)nnc3c3ccccc23)cc1`, the Potency entry was “inactive”.

For `COCCn1cnc2c1c(=O)n(CC(=O)NN)c(=O)n2Cc1ccccc1`, the Potency result was “inactive”.

With `Cc1ccc(Cn2c(C)c3cnn(CC(=O)NCc4ccccc4)c(=O)c3c2C)cc1`, the Potency result was “inactive”. For `Cc1cc(C)nc(Nc2n[nH]c(-c3ccccc3N)n2)n1` the value was 0.953 µM (active); for `CCOCCCNC(=O)c1cn(CC)c2ccc(S(=O)(=O)N3CCc4ccccc4C3)cc2c1=O`, “inactive”. As for `Cc1cccc(NS(=O)(=O)c2ccc(-c3cnc(C4CC4)o3)cc2)c1`, the Potency entry is “inactive”. Consider `CCCN(CCC)CCNC(=O)Cn1cnc2sc(C)c(S(=O)(=O)N3CCC(C)CC3)c2c1=O`, for which the Potency entry is “inactive”. As to `COc1ccc(C(=O)Nc2ccc(F)cc2F)cc1`, the Potency is 10.7 µM (active). For `COc1cc(C(=O)Nc2ccc(OCc3cc(=O)n4cc(C)sc4n3)cc2)cc(OC)c1OC`, the Potency entry was “inactive”. For `O=C(O)C1CCCN1S(=O)(=O)c1ccc(Br)cc1` (configuration not stated) the value was “inactive”; for `Cc1ccc(S(=O)(=O)N(CC(=O)Nc2ccc(Cl)cc2Cl)c2ccccc2C)cc1`, “inactive”; for `COc1ccc(-n2nc(C(=O)NCC(=O)N3CCC(C(N)=O)CC3)c3ccccc3c2=O)cc1OC`, 12 µM (active). As to `Cc1ccc(-c2nc(COC(=O)c3c(C)noc3C)cs2)cc1`, the Potency was 9.53 µM (active). Take `Cc1ccc(Cn2cc(CCC(=O)NCc3ccc(OC(C)C)cc3)c3ccccc32)cc1`: the Potency result is “inactive”. On to `COc1ccc(NC(=O)CCC(=O)Nc2cc(OC)c(NC(=O)c3ccco3)cc2OC)c(OC)c1`, for which the Potency entry is “inactive”. For `CCCCn1c(=O)c2oc3ccccc3c2n(CC(=O)Nc2ccccc2OC)c1=O`, the Potency entry is “inactive”. For the compound `Cc1onc(-c2ccccc2)c1C(=O)Nc1ccccc1C#N`, the Potency result was “inactive”. The figure for `Cc1ccc(Cl)cc1NC(=O)c1ccccn1` is 16.9 µM (active); for `CCOc1ccc(-n2c(C)nc3c(cnn3-c3ccc(C)cc3)c2=O)cc1` it is “inactive”; for `COc1ccc(NC(=O)CCCNC(=O)Cn2cnc3sc4c(c3c2=O)CCCC4)cc1OC` it is “inactive”. The entry for `CCOc1ccccc1NC(=O)Cn1c2ncccc2c(=O)n1-c1ccc(C)c(C)c1` is “inactive”; for `Cc1ccc(SCCC(=O)NCc2ccccn2)cc1` it is “inactive”; for `NC(=O)CSc1nc2c(oc3ccccc32)c(=O)n1Cc1ccccc1` it is “inactive”. The entry for `O=C(CC(c1cccs1)N1Cc2ccccc2C1=O)Nc1ccc(F)c(F)c1` (configuration not stated) is “inactive”.

Consider `CCn1c2ccc(F)cc2c2nnc(SCCN3CCOCC3)nc21`, for which the Potency entry was “inactive”. Take `COc1ccccc1Nc1nc(N)nc(N)c1S(=O)(=O)c1ccccc1`: the Potency result is “inactive”. On to `CN(C)c1cccc(C(=O)Nc2nc3ccc(S(=O)(=O)NC(C)(C)C)cc3s2)c1`, for which the Potency result is “inactive”. Turning to `O=C(/C=C\NCC(=O)c1ccccc1)c1ccccc1`, the Potency was 12 µM (active). For the compound `CC1=C(C(=O)Nc2ccccc2)C(c2cccs2)C(C#N)=C(SCC#N)N1` (configuration not stated), the Potency result was “inactive”.

For `COc1cc(C(=O)Nc2cc(C(F)(F)F)ccc2-n2cncn2)cc(OC)c1OC`, the Potency result was “inactive”. As for `CCOc1ccc(OCC)c(Nc2nc3ccccc3n3nnnc23)c1`, the Potency result was “inactive”. Turning to `Cc1occc1C(=O)NNC(=S)NCC(C)C`, the Potency entry is “inactive”. For `COc1ccc(Cn2ccn(Cc3cccc(OC)c3)c(=O)c2=O)cc1`, the Potency result was “inactive”. As to `Cn1c(=O)c2c(-c3ccccc3Br)n(Cc3ccccc3)cc2n(C)c1=O`, the Potency entry was “inactive”.

On to `COc1cccc(Cn2c(CNS(=O)(=O)c3ccc(Cl)s3)nc3cccnc32)c1`, for which the Potency entry was “inactive”. Regarding `COc1cc2ccccc2cc1C(=O)N(CCN(C)C)c1nc2c(F)cccc2s1`, the Potency entry is “inactive”.

As to `COC(=O)c1ccc(-c2nc3cc(NC(C)=O)ccc3o2)cc1`, the Potency entry is “inactive”. For the compound `COc1ccc(S(=O)(=O)N2CCOCC2)cc1NC(=O)Cc1c(F)cccc1Cl`, the Potency entry is “inactive”. For `COC(=O)N/N=C/c1ccc(/C=N/NC(=O)OC)cc1` the value was “inactive”. Turning to `COc1ccc(CNC(=O)c2cc3c(s2)-c2ccccc2OC3)cc1`, the Potency entry is “inactive”. On to `Cc1ccc(-c2cnc(NCc3ccc(C(C)C)cc3)n2C)cc1`, for which the Potency result was “inactive”.

For the compound `O=C(Nc1c(-c2ccc(F)cc2)nc2ccccn12)c1cccc(F)c1`, the Potency result is “inactive”.

With `Cc1ccc(C(=O)c2c(NC(=O)c3ccncc3)sc3c2CCCC3)cc1`, the Potency result is “inactive”.

Consider `O=C(c1ccc(CSc2ccccc2)cc1)N1CCCCCC1`, for which the Potency is 23.9 µM (active). Take `CCCCC(=O)Nc1nnc(S(=O)(=O)N(C)Cc2ccco2)s1`: the Potency entry is “inactive”. The entry for `COC(=O)c1scc(-c2ccc(C)cc2)c1S(=O)(=O)Nc1cc(Cl)c(OC)cc1OC` is “inactive”; for `CCCNC(=O)c1c(Cl)cnn1-c1ccc(C)cc1` it is 9.53 µM (active). The figure for `c1csc(-c2nc(-c3ccncc3)no2)c1` is 13.5 µM (active). For the compound `COc1ccc2c(Cl)c(C(=O)NCc3ccco3)sc2c1`, the Potency is 10.7 µM (active). The entry for `Cc1ccccc1C(=O)Nc1cc(C)c(O)c(-c2nc3ccccc3o2)c1` is “inactive”.

Turning to `CCc1cc(C(c2ccccc2OC)N2CCOCC2)c(NC(=O)c2ccccc2)s1` (configuration not stated), the Potency result was “inactive”. For `COc1ccc(NC(=O)CN2C(=O)COc3ccc(S(=O)(=O)N4CCOCC4)cc32)cc1` the value was “inactive”. Take `O=C(NC1CC(=O)N(c2ccccc2)C1)c1ccco1` (configuration not stated): the Potency result was “inactive”. In the case of `CCc1c(C)nc2cc(C)[nH]n2c1=O`, the Potency result was “inactive”.

In the case of `COc1ccccc1CNC(=O)Cn1nc(C)c2nn(-c3ccc(Cl)cc3)c(C)c2c1=O`, the Potency result was “inactive”.

Consider `Cc1ccc(Nc2ncnc3c2cnn3C)c(C)c1`, for which the Potency result was “inactive”. For `CC(C)(C)NC(=O)c1cc(NC(=O)c2ccco2)cc(NC(=O)c2ccco2)c1`, the Potency entry was “inactive”. For `O=C(COC(=O)c1ccco1)NCc1ccc(Cl)cc1` the value was “inactive”; for `C/C(=N/NC(=O)C1COc2ccccc2O1)c1ccco1` (configuration not stated), “inactive”; for `CCOc1ccc(CNC(=O)C2CCCN(S(=O)(=O)N(CC)c3ccc(OCC)cc3)C2)cc1` (configuration not stated), “inactive”. For `CC(C)c1ccc(NC(=O)NC2CCCCC2)cc1` the value was 6.75 µM (active); for `CCOCCCNC(=O)c1c(NC(=O)Cc2coc3ccc(C)cc23)sc2c1CCC2`, “inactive”.

As to `Cc1nc2ccccn2c1C(=O)NN=C1CCN(C)CC1`, the Potency result is “inactive”.

Take `COc1ccc(-c2c(C)nn3c(N4CCC(C(=O)NCCC(C)C)CC4)cc(C)nc23)cc1OC`: the Potency entry is “inactive”. Consider `COc1ccc(Cl)cc1NC(=O)CN(C)CC(=O)Nc1ccc2c(c1)OCO2`, for which the Potency entry is “inactive”. Consider `O=C(NCC(=O)N(c1ccccc1)C(C(=O)NCC1CCCO1)c1ccccc1)c1cccs1` (configuration not stated), for which the Potency result is “inactive”. Consider `CCOc1ccc(-c2cc(C)n3nc(C(=O)Nc4ccc(C)c(C)c4)cc3n2)cc1`, for which the Potency entry was “inactive”. With `O=C(Nc1ccc(CSc2ccccc2)cc1)c1ccc(CN2CCOCC2)cc1`, the Potency entry was “inactive”. For `Cc1cc(=O)oc(C)c1C(=O)Nc1cnc2ccccc2c1` the value was “inactive”; for `CCOc1ccc(C(=O)c2cn(Cc3ccc(F)cc3)c3ccc(F)cc3c2=O)cc1`, “inactive”. Regarding `Cc1ccc(C(=O)NCC(=O)OCC(=O)Nc2cccc(S(=O)(=O)N3CCCC3)c2)cc1C`, the Potency was 9.53 µM (active). Regarding `CCc1ccc2nc3sc(C(=O)Nc4nnc(CC)s4)c(N)c3cc2c1`, the Potency was 2.39 µM (active). For `O=C(CN1C(=O)NC2(CCOc3ccccc32)C1=O)NCc1ccc(F)cc1` (configuration not stated) the value was “inactive”; for `CS(=O)(=O)c1ccc2c(c1)SC1=NC(=O)/C(=C/c3ccco3)C(=N)N12`, 10.7 µM (active). Regarding `O=C(OCCN1C(=O)c2ccccc2C1=O)Oc1ccccc1`, the Potency result was “inactive”.
